Screens (PubChem)
Sfp inh = Sfp phosphopantetheinyl transferase inhibition; Q9F4F7; Biochemical Sfp PPTase activity, qHTS; Potency, µM, inactives show largest response in the series, negative = inhibition, hits mostly inhibitors; hit rate 3.5% among 310,000; AID 1490;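 also: the enzyme is Sfp with the accession as filed and its product quenches rhodamine fluorescence; potency is read from the fitted curve at half-maximal effect; 0% = enzyme reaction without inhibitor and -100% = no enzyme wells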
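Fluorescence-quenching assay with 15 nM Sfp, 5 uM rhodamine-CoA and 12.5 uM BHQ-2-labelled ybbR peptide in pH 7.6 Hepes/MgCl2 buffer. Enzyme was pre-incubated with compound for 15 min at room temperature. Rate was taken from the 30-min fluorescence change (525/598 nm).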
Tau fluor counter = counter-screen for tau fibril formation inhibitors | Potency, µM (top dose mostly 57.7 µM), without a hit: top-dose activity change, negative = decrease | hit rate 0.93% among 280,000 | tau K18 P301L Alexa594 fluorescence, heparin fibrillization | AID 1463; also: potency is read from the fitted curve at half-maximal effect; nearly all actives have a fitted effect of over 55% in size
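Human K18 P301L tau (15 uM unlabeled plus 0.24 uM Alexa 594-labeled, final) in 100 mM sodium acetate pH 7 was mixed with compound and 20 uM heparin and incubated 6 hr at 37 C.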
Tau FP inhib = inhibitors of human tau fibril formation; P10636; K18 P301L tau heparin fibrillization, Alexa594 FP, 6 h; Potency, µM (series often up to 57.7 µM), inactives show at the top dose activity, negative = inhibition, most hits filed as inhibitors; hit rate 0.39% among 280,000; AID 1468; also: potency is read from the fitted curve at half-maximal effect; nearly all actives have a fitted effect of over 55% in size
Target sequence (P10636 561-689 P618L limits assumed): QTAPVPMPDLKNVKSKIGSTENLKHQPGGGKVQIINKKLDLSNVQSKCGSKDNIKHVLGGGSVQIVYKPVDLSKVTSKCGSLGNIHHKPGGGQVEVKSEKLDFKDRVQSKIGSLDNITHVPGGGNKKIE
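Steps: dispense K18 P301L tau (15 uM plus 0.24 uM Alexa 594 tracer, final) in pH 7 sodium acetate; add compound; add heparin (20 uM final); incubate 6 hr, 37 C; add ThT (30 uM final); after 1 hr ambient, read FP.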
G9a inh = inhibitors of human histone lysine methyltransferase G9a; Potency, µM (top dose mostly 102 µM), for the others: top-dose activity, negative = inhibition, actives largely listed as inhibitors; AID 504332; G9a H3K9 monomethylation, AlphaScreen, 2 h; hit rate 8.8% among 350,000; also: potency is read from the fitted curve at half-maximal effect; nearly all actives have a fitted effect of over 75% in size
Target sequence (Q96KQ7 913-1193 limits assumed): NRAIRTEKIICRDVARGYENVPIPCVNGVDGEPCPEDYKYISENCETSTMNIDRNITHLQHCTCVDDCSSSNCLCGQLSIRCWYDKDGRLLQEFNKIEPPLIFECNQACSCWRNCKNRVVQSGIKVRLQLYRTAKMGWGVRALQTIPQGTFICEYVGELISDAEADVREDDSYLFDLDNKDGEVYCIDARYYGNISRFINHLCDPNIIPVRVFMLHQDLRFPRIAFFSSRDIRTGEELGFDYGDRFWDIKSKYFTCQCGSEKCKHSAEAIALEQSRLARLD
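Using a bead-based AlphaScreen, monomethylated H3K9 product from 2 h room-temperature reactions (G9a 20 nM, peptide 500 nM, SAM 20 uM) was detected with 0.5 ug/mL rabbit anti-H3K9me1 antibody.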
Coupling enz = counter-screen for Giardia aldolase inhibitors: coupling enzyme system | AID 2472 | hit rate 0.67% among 290,000 | coupling enzyme system counterscreen, AmpLite Red fluorescence | activity change, negative = inhibition, % at 58.2 µM, hits read low; in the data active = activity change below about -30%
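Compounds tested against the coupling enzymes alone at 57.5 uM final; readout was AmpLite Red fluorescence (525/598 nm) after 20 min at RT.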
Tau ThT inhib = inhibitors of human tau fibril formation, thioflavin T binding | P10636 | recombinant tau K18 P301L, heparin-induced fibrillization, ThT fluorescence | Potency, µM (titrated, usually from 57.4 µM), without a hit: at the highest dose activity, negative = inhibition, actives largely listed as inhibitors | hit rate 2.1% among 270,000; also: potency is read from the fitted curve at half-maximal effect; nearly all actives have a fitted effect of over 55% in size
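ThT emission at 510 nm, taken 1 hr after adding 30 uM dye, quantifies aggregates formed when 20 uM heparin acts on human tau K18 P301L for 6 hr at 37 C.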
Active calls of the source: *; [ ] = dose if it differs, or a comment. Hits are enriched below; roughly 11% of the tested compounds scored in any of these assays. Unless noted, calls follow the shape of the dose curve; as a rule, active = well fitted curve in the direction sought with a large enough effect; inconclusive = small, poorly fitted or top-dose-only effect, or another doubt; inactive = no such curve, though single readings can be large; an effect the other way counts as inactive or inconclusive. Unless noted, % is scaled to controls: 0 for no effect and ±100 for the full control effect.

COc1cc(-c2nc(-c3ccccc3)c(-c3cccs3)[nH]2)cc(OC)c1O was read as Sfp inh 1%, Tau fluor counter 14µM*[quencher], Tau FP inhib 9%, G9a inh -6%[12.7 µM], Coupling enz 0 and Tau ThT inhib inconclusive.
`CC(C)(C)c1ccc2c(c1)C(=O)c1ccccc1C2=O` gave Sfp inh -13%, Tau fluor counter -29%, Tau FP inhib 6%, G9a inh 35µM*, Coupling enz 6 and Tau ThT inhib -12%.
For CN1CCc2c(sc(NC(=O)Cc3ccccc3)c2C#N)C1 the results were Sfp inh -27%, G9a inh 45µM* and Coupling enz 0.
For CNc1nc(C#N)nc(Nc2ccccc2)n1 the results were Coupling enz 0.
CN(CCC#N)C(=S)NC(=O)c1ccc(S(=O)(=O)N2CCOCC2)cc1 was read as Sfp inh inconclusive, Tau fluor counter 6%, Tau FP inhib -3%, G9a inh 11µM*, Coupling enz -2 and Tau ThT inhib 7%.
`CCN(CC)c1ccc(/C=N/Nc2ccccc2)c(O)c1` gave Sfp inh 56µM*, Tau fluor counter inconclusive, Tau FP inhib inconclusive, G9a inh inconclusive, Coupling enz -14 and Tau ThT inhib 25µM*.
`CCC1=NN2C(=N)/C(=C/c3ccc(OS(=O)(=O)c4ccccc4)cc3)C(=O)N=C2S1` gave Sfp inh -9% and Coupling enz 8.
CCC(NC(=O)Nc1cc(Cl)ccc1OC)c1c(-n2cccc2)sc2c1CCN(C)C2 (centres undefined) was read as Tau fluor counter inconclusive, Tau FP inhib inconclusive, G9a inh 16µM* and Tau ThT inhib inconclusive.
For O=C(Nn1c(COc2ccccc2)nc2ccccc2c1=O)C(Cl)(Cl)Cl the results were Sfp inh 11%, G9a inh 50µM* and Coupling enz 4.
Screening CCc1ccc(OCC(=O)N/N=C/c2cc([N+](=O)[O-])ccc2N2CCOCC2)cc1 returned Sfp inh 5%, Tau fluor counter inconclusive, Tau FP inhib 9%, G9a inh -18%, Coupling enz -19 and Tau ThT inhib inconclusive.
Screening CN1CCN(c2nc(-c3ccc(Cl)s3)cs2)CC1 returned Sfp inh -77%, Tau fluor counter -11%, Tau FP inhib -2%, G9a inh 45µM*, Coupling enz -2 and Tau ThT inhib -5%.
For OCc1ccccc1OCCCN1CCC(Cc2ccccc2)CC1 the results were Sfp inh 3%, G9a inh 35µM* and Coupling enz 1.
Screening CCOc1cc(S(=O)(=O)NCCc2c(C)[nH]c3ccc(C)cc23)ccc1F returned Tau fluor counter inconclusive, Tau FP inhib inconclusive, G9a inh -46%[59 µM] and Tau ThT inhib -8%.
For CCCOC1(NC(=O)c2ccccc2)C(C)=CC(=O)C=C1C the results were Sfp inh 56µM*, Tau fluor counter -4%, Tau FP inhib -4%, G9a inh 12%[12.7 µM], Coupling enz -3 and Tau ThT inhib -6%.
Screening Cc1ccc(/C=C/C(=O)N2CCCC(C(N)=O)C2)o1 (centres undefined) returned Sfp inh 18µM*, Tau fluor counter 3%, Tau FP inhib -10%, G9a inh 56µM*, Coupling enz -1 and Tau ThT inhib -2%.
CCc1nnc(NC(=O)c2cnccn2)s1 was read as Sfp inh inconclusive, Tau fluor counter -4%, Tau FP inhib -2%, G9a inh inconclusive, Coupling enz 4 and Tau ThT inhib -3%.
Cc1c(NC(=O)CN2C(=O)NC(C)(c3ccc(OC(F)F)cc3)C2=O)c(=O)n(-c2ccccc2)n1C (centres undefined) was read as G9a inh 50µM*.
For NC(=O)C1CCCN(C(=O)c2ccc(Cl)cc2)C1 (centres undefined) the results were Sfp inh 4%, Tau fluor counter 2%, Tau FP inhib -8%, G9a inh 3%[12.7 µM], Coupling enz 3 and Tau ThT inhib 9%.
COc1ccc(Cl)cc1C(=O)OCC(=O)c1ccc[nH]1 was read as G9a inh 4%[59 µM].
`NC(=O)C1CCN(C(=O)C2CCN(C(=O)Nc3ccccc3)CC2)CC1` gave G9a inh -6%.
`COc1cc(/C=N/Nc2nc(=O)[nH]nc2C)cc(OC)c1O` gave Sfp inh 35µM*, Tau fluor counter 0%, Tau FP inhib -1%, G9a inh inconclusive, Coupling enz 4 and Tau ThT inhib inconclusive.
O=c1[nH]cnc2nc(-c3ccccc3)c(-c3ccccc3)nc12 was read as Sfp inh -1%, Tau fluor counter -8%, Tau FP inhib 0%, G9a inh 12%[59 µM], Coupling enz -5 and Tau ThT inhib -12%.
Screening CCCCNS(=O)(=O)c1ccc2nc(SCC(=O)Nc3ccccc3)[nH]c2c1 returned Sfp inh -6%, Tau fluor counter -29%, Tau FP inhib inconclusive, G9a inh inconclusive, Coupling enz -2 and Tau ThT inhib 12%.
`CCCS(=O)(=O)c1ncc(Cl)c(C(=O)Nc2c(C(=O)Nc3ccccc3)oc3ccccc23)n1` gave Tau fluor counter inconclusive, Tau FP inhib -8%, G9a inh 1%[59 µM] and Tau ThT inhib 7.1µM*.
C=CC[C@@H]1C=C[C@H](O/N=C2\c3cc(OC)ccc3O[C@H](c3cccc(OC)c3)[C@H]2O)[C@H](CO)O1 was read as Sfp inh -4%, Tau fluor counter -9%[11.6 µM], Tau FP inhib -7%[11.6 µM], Coupling enz 0 and Tau ThT inhib -5%[11.5 µM].
O=c1ccc(-c2ccc(S(=O)(=O)N3CCCCC3)o2)n[nH]1 was read as Sfp inh 16%, G9a inh -3%[59 µM] and Coupling enz 0.
`O=C(c1ccc(=O)[nH]c1)N1CCCc2ccccc21` gave Sfp inh 12%, G9a inh -3%[2.33 µM] and Coupling enz 3.
Screening Cc1ccc(CNC(=O)CSc2c3c(nc4ccc(Cl)cc24)CCCC3)o1 returned Sfp inh 35µM*, Tau fluor counter 1%, Tau FP inhib 8%, G9a inh -25%[59 µM], Coupling enz 1 and Tau ThT inhib inconclusive.
Screening COc1ccc(-c2ccc(C(C)=O)cc2)cc1[C@H]1[C@@H]2C=CCC[C@@]2(C)C(=O)N1Cc1ccccc1 returned Sfp inh inconclusive, Tau fluor counter 6%, Tau FP inhib 1%, G9a inh -4%[12.7 µM], Coupling enz 3 and Tau ThT inhib -6%.
